ELG1 genotox – qHTS screen for small molecules that induce genotoxicity in human embryonic kidney (HEK293T) cells expressing luciferase-tagged ELG1. hit rate 1.3% among 330,000. HEK293T ELG1-luciferase reporter, luminescence, 16 h. Potency, µM (titrated, usually from 46 µM), for inactives: at the highest dose activity change, positive = activation, actives largely listed as activators; further: % of control where 0% means no effect; nearly all actives have a fitted effect of over 60% in size
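16 hr compound incubation (37 °C, 5% CO2) of HEK293T cells carrying luciferase-tagged ELG1; luciferase then measured by ONE-Glo luminescence after 30 min at RT.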
NPC1 prom act – qHTS Assay for NPC1 Promoter Activators | Huh7 NPC1 promoter luciferase reporter, 24 h | hit rate 2.4% among 320,000 | Potency, µM (top dose mostly 9.22 µM), inactives show top-dose activation, hits mostly activators; further: % of control where 0% means no effect; nearly all actives have a fitted effect of over 60% in size
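Huh7 cells stably carrying NPC1 promoter–luciferase, plated in Opti-MEM with 10% FBS for 2 h, were exposed to compound in DMSO for 24 h at 37 °C; luciferase reagent was added for 10 min and luminescence read.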
SMN2 splice enh – qHTS Assay for Enhancers of SMN2 Splice Variant Expression | AID 1458, 2008 | Potency, µM (doses to about 46.1 µM), for the others: at the highest dose activity change, positive = activation, actives largely listed as activators | hit rate 2.8% among 210,000 | HEK293 SMN2-luciferase splicing reporter, luminescence, 30-36 h; further: % of control where 0% means no effect; nearly all actives have a fitted effect of over 55% in size
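HEK293 cells carry an SMN2 […]–luciferase reporter in which exon 7 inclusion puts luciferase in frame. Cells were plated 10-12 h before compound addition, then incubated 30-36 h at 37C. ONE-Glo luminescence was read; sodium butyrate at 4.5 mM final served as control.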
FLuc modulator – qHTS profiling assay for firefly luciferase inhibitor/activator using purifed enzyme and Km concentrations of substrates (counterscreen for miR-21 project). purified FLuc, Km substrates, luminescence inhibition. hit rate 6.9% among 360,000. Luciferin 4-monooxygenase (Photinus pyralis), P08659. Potency, µM (top dose mostly 57.5 µM), inactives show at the top dose activity change, negative = inhibition, hits mostly inhibitors;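 further: plate controls were vehicle for no effect and reference inhibitor for full effect; nearly all actives have a fitted effect of over 55% in size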
Target sequence (P08659 whole entry, looked up): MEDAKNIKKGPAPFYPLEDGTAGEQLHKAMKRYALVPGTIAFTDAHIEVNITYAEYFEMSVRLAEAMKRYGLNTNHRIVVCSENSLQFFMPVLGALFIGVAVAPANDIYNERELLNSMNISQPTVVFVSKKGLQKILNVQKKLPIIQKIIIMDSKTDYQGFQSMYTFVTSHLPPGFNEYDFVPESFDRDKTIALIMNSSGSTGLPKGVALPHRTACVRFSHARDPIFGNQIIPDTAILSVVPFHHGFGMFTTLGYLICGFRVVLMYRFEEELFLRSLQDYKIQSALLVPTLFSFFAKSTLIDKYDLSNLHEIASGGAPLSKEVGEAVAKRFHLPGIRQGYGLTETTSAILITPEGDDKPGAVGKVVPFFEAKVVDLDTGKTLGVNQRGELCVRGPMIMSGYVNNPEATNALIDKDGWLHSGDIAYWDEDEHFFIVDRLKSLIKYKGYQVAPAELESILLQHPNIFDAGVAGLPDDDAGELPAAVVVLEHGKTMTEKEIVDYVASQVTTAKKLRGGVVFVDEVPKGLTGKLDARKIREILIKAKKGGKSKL
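Purified P. pyralis luciferase, 10 nM final, with Km-level 10 uM D-luciferin and 10 uM ATP in 50 mM Tris acetate pH 7.5, 10 mM Mg acetate, 0.01% Tween-20, 0.05% BSA; 6-point qHTS titration about 60 µM downward; luminescence read.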
Rab9 promoter act – qHTS Assay for Rab9 Promoter Activators; hit rate 2.8% among 320,000; Huh7 Rab9 promoter-luciferase reporter, luminescence, 24 h; AID 485297, 2010; Potency, µM (highest dose often 9.22 µM), for the others: top-dose activation, negative = inhibition, actives largely listed as activators; further: % of control where 0% means no effect; nearly all actives have a fitted effect of over 60% in size
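Cells were plated at 1500 per well in reduced-serum medium with 10% FBS and left 2 h. Compound in DMSO was then added for 24 h at 37 °C. Reporter signal was read by luminescence after 10 min with luciferase detection reagent.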
Starred values were filed as active, the others as inactive. This is a sample that favours compounds with a hit; in the whole collection about 7.5% have one here. The call rests on the fitted dose curve; in most records, active means well fitted curve in the direction sought with a large enough effect; inconclusive means small, poorly fitted or top-dose-only effect, or another doubt; inactive means no such curve, though single readings can be large; an effect the other way counts as inactive or inconclusive. Potency means the concentration at half of the fitted maximal effect.

How did COc1cccc(NC(=O)c2sc(NC(=O)c3ccncc3)nc2C)c1 do in these assays?
ELG1 genotox: -4.4%; NPC1 prom act: -2.5%; FLuc modulator: 19µM*; Rab9 promoter act: 0.1%

What do the screens show for `CCOc1ccc(CC(=O)Nc2c(C(=O)c3ccccc3)oc3ccc(Cl)cc23)cc1OCC`?
SMN2 splice enh: 2.1%; FLuc modulator: -5.7%

What do the screens show for `CC(C)(C)n1ncc2c(=O)n(CC(=O)Nc3ccccc3)cnc21`?
ELG1 genotox: 6.3%; NPC1 prom act: 4.3%; SMN2 splice enh: -12.9%; FLuc modulator: -9.0%; Rab9 promoter act: 7.8%

How did CCC(C)NC(=O)COC(=O)c1csc2c1CCCC2 (stereo not given) do in these assays?
ELG1 genotox: 1.4%; NPC1 prom act: -1.5%; SMN2 splice enh: 5.1%; FLuc modulator: -9.5%; Rab9 promoter act: 1.1%

What do the screens show for `Nc1c(C(=O)Nc2ccccc2)sc2nc(-c3ccco3)ccc12`?
ELG1 genotox: 5.7%; NPC1 prom act: inconclusive; SMN2 splice enh: 2.2%; FLuc modulator: 12µM*; Rab9 promoter act: inconclusive

How did COc1ccc(OC)c(N)c1 do in these assays?
ELG1 genotox: -1.4%; NPC1 prom act: -3.0%; SMN2 splice enh: -7.0%; FLuc modulator: 1.2%; Rab9 promoter act: 17.5%

What do the screens show for `Cc1cc(C(=O)N/N=C/c2ccc3c(c2)OCO3)c2ccccc2n1`?
ELG1 genotox: 5.1%; NPC1 prom act: -31.7%; FLuc modulator: -18.5%; Rab9 promoter act: -22.8%

How did Cc1cc(C)cc(NC(=O)c2sc3nc(C)cc(C)c3c2N)c1 do in these assays?
ELG1 genotox: inconclusive; NPC1 prom act: 1.78µM*; FLuc modulator: 9.53µM*; Rab9 promoter act: 3.16µM*

Results for COc1ccccc1Nc1nnc(SCC(=O)c2cc(C)n(CC3CCCO3)c2C)s1 (stereo not given) ?
ELG1 genotox: -3.7%; NPC1 prom act: -3.5%; SMN2 splice enh: -17.7%; FLuc modulator: inconclusive; Rab9 promoter act: -5.2%

How did COc1ccc(C(=O)COC(=O)c2ccccc2NS(=O)(=O)c2ccc(O)c([N+](=O)[O-])c2)cc1 do in these assays?
ELG1 genotox: -0.4%; NPC1 prom act: -2.6%; FLuc modulator: 10.7µM*; Rab9 promoter act: -0.2%

Results for CCN(CC)S(=O)(=O)c1cc(Br)ccc1OC ?
ELG1 genotox: 0.1%; NPC1 prom act: -0.2%; SMN2 splice enh: 2.6%; FLuc modulator: 0.9%; Rab9 promoter act: -3.4%

How did CC(=O)Nc1cccc(C(=O)OCC(=O)N2CCC(c3ccccc3)=N2)c1 do in these assays?
ELG1 genotox: inconclusive; NPC1 prom act: inconclusive; FLuc modulator: 15.1µM*; Rab9 promoter act: inconclusive

What do the screens show for `CC(=O)Nc1ccc(N/C=C2/CCCC2=O)cc1`?
ELG1 genotox: 14.1%; NPC1 prom act: 4.3%; FLuc modulator: -9.3%; Rab9 promoter act: 0.8%

How did COc1ccc(CNC(=O)[C@H](C)NC(=O)C2CC(=O)N(c3ccc4c(c3)OCO4)C2)cc1 (stereo not given in full) do in these assays?
ELG1 genotox: 0.1%; NPC1 prom act: 1.4%; FLuc modulator: 0.0%; Rab9 promoter act: 4.2%

How did O=C(Nc1ccnn1C1CCN(C2CCCC2)CC1)c1ccccc1Cl do in these assays?
ELG1 genotox: -0.4%; NPC1 prom act: 2.9%; FLuc modulator: 0.7%; Rab9 promoter act: 1.2%

How did COc1ccc([C@H]2C=C3CN(C(=O)OC(C)(C)C)S(=O)(=O)[C@H]3C[C@H]2OC(=O)c2ccc(C(F)(F)F)cc2)cc1 do in these assays?
ELG1 genotox: -4.7%; NPC1 prom act: -5.9%; FLuc modulator: 4.4%; Rab9 promoter act: 0.5%

Results for O=C(O)/C=C\C(=O)Nc1ccccc1C#Cc1ccc(Br)cc1 ?
ELG1 genotox: 12.6%; NPC1 prom act: -0.6%; SMN2 splice enh: -5.2%; FLuc modulator: 26.9µM*; Rab9 promoter act: 16.1%

What do the screens show for `CCc1ccc(/C=C2\SC(N3CCCC3)=NC2=O)cc1`?
ELG1 genotox: 3.2%; NPC1 prom act: -0.5%; SMN2 splice enh: -38.1%; FLuc modulator: 16.9µM*; Rab9 promoter act: -5.3%

How did CC(C)CNC(=O)c1cc(-c2ccc3c(c2)OCO3)on1 do in these assays?
ELG1 genotox: inconclusive; NPC1 prom act: 0.562µM*; FLuc modulator: 1.9µM*; Rab9 promoter act: 0.501µM*

What do the screens show for `Cc1cc(C(=O)CSc2ccc(F)cc2)cc(C)c1O`?
ELG1 genotox: inconclusive; NPC1 prom act: 11.8%; FLuc modulator: 19µM*; Rab9 promoter act: 17.2%

How did Cc1ccc(-n2ncc3c(SCc4ccccn4)ncnc32)c(C)c1 do in these assays?
ELG1 genotox: 0.1%; NPC1 prom act: 1.2%; SMN2 splice enh: 1.78µM*; FLuc modulator: inconclusive; Rab9 promoter act: inconclusive

Results for O=C(/C=C/c1cccc(F)c1)N1CCc2ccccc21 ?
ELG1 genotox: 1.84µM*; NPC1 prom act: 1.12µM*; SMN2 splice enh: 2.51µM*; FLuc modulator: 0.849µM*; Rab9 promoter act: 0.631µM*

Results for O=C(OCC(=O)N1CCC(Cc2ccccc2)CC1)c1ccccc1 ?
ELG1 genotox: 6.0%; NPC1 prom act: -14.1%; SMN2 splice enh: -5.7%; FLuc modulator: 12µM*; Rab9 promoter act: inconclusive

How did COc1cccc2sc3ccc(C#CC4(N)CCCCC4)cc3c(=O)c12 do in these assays?
ELG1 genotox: 10.5%; NPC1 prom act: 24.3%; FLuc modulator: 19µM*; Rab9 promoter act: 20.8%

Results for COCc1nnc(NC(=O)CS(=O)(=O)c2ccc(C)cc2)s1 ?
ELG1 genotox: 0.8%; NPC1 prom act: -1.0%; FLuc modulator: 2.2%; Rab9 promoter act: -0.5%

Results for COC(=O)c1cccc(NC(=O)c2cccc(OC)c2)c1 ?
SMN2 splice enh: inconclusive; FLuc modulator: 12µM*

What do the screens show for `O=c1ccnc(SCCc2ccccc2)[nH]1`?
ELG1 genotox: 1.8%; NPC1 prom act: 2.0%; FLuc modulator: -13.4%; Rab9 promoter act: 3.5%

Results for O=C(N/N=C/C(Br)=C/c1ccccc1)c1cc(-c2ccco2)[nH]n1 ?
ELG1 genotox: -2.7%; NPC1 prom act: -0.3%; SMN2 splice enh: 13.2%; FLuc modulator: inconclusive; Rab9 promoter act: -0.9%

How did CCOC(=O)N1CCC(N2C(=O)c3ccc(C(=O)NCc4ccco4)cc3C2=O)CC1 do in these assays?
ELG1 genotox: -0.2%; NPC1 prom act: -3.1%; SMN2 splice enh: 1.2%; FLuc modulator: -0.2%; Rab9 promoter act: -1.5%

Assay outcomes deposited in PubChem by National Center for Advancing Translational Sciences (NCATS).
